# Bioassay records: PubChem, National Center for Advancing Translational Sciences (NCATS)
# IP6K1 inh – blocks human inositol hexakisphosphate kinase 1 | actives 0.81% (n = 140,000) | activity change, % (series mostly up to about 58 µM) | IP6K1 kinase, ADP-Glo luminescence, 2 h; hits give low values | Q92551; in the data active = activity change below about -25%
# Target sequence (Q92551 whole entry, looked up): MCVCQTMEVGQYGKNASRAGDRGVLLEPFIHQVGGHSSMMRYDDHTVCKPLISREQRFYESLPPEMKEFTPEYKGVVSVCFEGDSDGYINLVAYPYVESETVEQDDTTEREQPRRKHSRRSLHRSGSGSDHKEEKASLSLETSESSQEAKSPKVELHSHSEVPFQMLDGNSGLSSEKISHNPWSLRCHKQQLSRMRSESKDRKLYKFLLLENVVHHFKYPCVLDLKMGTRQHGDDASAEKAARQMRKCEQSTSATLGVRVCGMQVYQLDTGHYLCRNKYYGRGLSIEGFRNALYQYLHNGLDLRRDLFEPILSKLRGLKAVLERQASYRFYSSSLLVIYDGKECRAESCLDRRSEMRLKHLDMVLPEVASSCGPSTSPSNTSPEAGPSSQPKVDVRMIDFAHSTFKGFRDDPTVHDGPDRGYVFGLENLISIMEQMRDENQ
#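 ADP-Glo luminescence measures ADP made by human IP6K1 during a 2 h RT reaction with ATP/IP6 (mix at 1.3 mM/130 uM); top library doses 57.5 and 19.1 uM final.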
# SNCA expr inh – reduces expression of the alpha-synuclein gene; HEK-293 SNCA-luciferase knock-in, luminescence, 24 h; Potency, µM (doses to about 57.2 µM), hits mostly inhibitors; actives 0.17% (n = 140,000); note: nearly all actives have a fitted effect of over 45% in size
# GPT2 inhibitor – blocks human glutamate pyruvate transaminase 2; Q8TD30; Recombinant GPT2, coupled pyruvate oxidase/HRP Amplex Red fluorescence; Potency, µM (series often up to 57.7 µM), actives largely listed as inhibitors; actives 0.25% (n = 100,000); note: nearly all actives have a fitted effect of over 60% in size
#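 Fluorescence of coupled pyruvate oxidase/HRP/Amplex Red system (50uM Amplex, 30 min, dark) reports pyruvate formed by GPT2. Enzyme reaction: 10ng/uL GPT2, 2mM L-alanine, 250uM a-KG, 30 min room temperature, pH 7.5; 50uM AOA control.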
# HEK293 viab – counter-screen for SNCA expression inhibitors: cell viability; actives 0.12% (n = 150,000); HEK-293-SNCA-luc viability, GF-AFC fluorescence, 24 h; Potency, µM (highest dose often 57.1 µM), actives largely listed as cytotoxic; note: nearly all actives have a fitted effect of over 30% in size
#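 Cytotoxicity counterscreen: after 24 h compound treatment of genome-edited SNCA-luciferase HEK-293 cells, live-cell protease substrate GF-AFC read by fluorescence after 30 min; activity scaled between DMSO (0%) and medium-only (-100%), curves Hill-fitted.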
# IP6K1 conf – human IP6K1 inhibition, confirmatory. shares compounds with IP6K1 inh. actives 13% (n = 1,200). AID 1645852. Potency, µM (series often up to 49 µM), most hits filed as inhibitors. recombinant IP6K1 kinase, ADP-Glo luminescence, 2 h; note: nearly all actives have a fitted effect of over 65% in size
# Numbers stand for hits; - = inactive; ? = inconclusive; . = not tested or not shown; ! = repeats disagree; [ ] = remark or other dose. A selection: hits, their analogues and other compounds. The true share with any hit is near 1.1%. Unless noted, calls come from the whole dose curve; as a rule, active = well fitted curve in the direction sought with a large enough effect; inconclusive = small, poorly fitted or top-dose-only effect, or another doubt; inactive = no such curve, though single readings can be large; an effect the other way counts as inactive or inconclusive.
SMILES,IP6K1 inh,SNCA expr inh,GPT2 inhibitor,HEK293 viab,IP6K1 conf
COc1cccc(CNC(=O)c2nn(C)c3c2CSc2ccccc2-3)c1,-32,-,.,-,?
C=C1CC[C@H]2[C@@H](/C=C(\C)C(=O)[C@@]3(OC(C)=O)C[C@H](C)[C@H](OC(C)=O)[C@@H]3[C@H]1OC(C)=O)C2(C)C,-,.,-,-,.
Cc1noc([C@@H]2CN(S(=O)(=O)c3ccc(Cl)s3)C[C@H]2C(N)=O)n1,-,-,-,-,.
Cc1cc2c(C(C)C)c(O)c(O)c(C=O)c2c(O)c1-c1c(C)cc2c(C(C)C)c(O)c(O)c(C=O)c2c1O,-59,?,?,?,?
Cc1cccc(Cn2c(-c3ccccc3)nc3ccccc32)c1,-,-,.,-,.
O=C(Cc1c[nH]c2ncc(-c3ccccc3)cc12)Nc1ccc(Cl)cc1,-,-,-,-,.
O=C(O)c1ccc2c(c1)nc(Nc1cccc(Cl)c1)c1ccncc12,-35.3,?,-,-,?
CNC(=O)c1cc(C)nc2onc(C3CCN(C(C)=O)C3)c12 (stereo unspecified),-,.,.,.,.
CCn1cc(S(=O)(=O)N2CCC3(CC2)CC(N(C)Cc2ccccc2)CCO3)cn1 (stereo unspecified),-,-,-,-,.
COc1ccc(NC(=O)Cn2nnc(C(=O)Nc3ccc(C)c(F)c3)c2N)cc1Cl,-,-,.,-,.
N[C@H]1Cc2ccccc2N(O)C1=O,-,.,-,-,.
Nc1nc(Nc2cccc(Cl)c2)sc1C(=O)c1ccc(F)cc1,-27.2,-,.,-,-
CC(C)OCCCNC(=O)CCCN1C(=O)CCn2nc(-c3cccn3C)cc21,-33.9,-,.,-,-
O=C(Cc1c[nH]c2ncc(-c3ccc(F)c(Cl)c3)cc12)NCc1cccnc1,-26,-,-,-,?
NC(=O)c1cnc(N[C@@H]2CCCC[C@H]2N)nc1Nc1cccc(-n2nccn2)c1,-,.,-,?,?
Cc1c(C)n(Cc2ccc(-c3ccccc3C(=O)O)cc2)c2ccc(C(=O)N[C@@H](C)c3ccc([N+](=O)[O-])cc3)cc12,-26.8,-,-,-,?
Cn1c(CN2CCC(O)CC2)nnc1C1CCCN(C(=O)CCN)C1 (stereo unspecified),-,-,-,-,.
CN(C)c1ccc(/C=C2\C(=O)Nc3ccccc32)cc1,.,-,?,-,.
O=C(NCC(=O)N1CCOCC1)c1ccc(-c2cnc3ccccc3c2)cc1,-,-,-,-,.
Oc1ccc(Nc2nc(-c3ccc(Cl)cc3)cs2)cc1,-32,.,?,-,?
COc1cccc2c1OCCCN(C(=O)CC1COCCN1)C2 (stereo unspecified),-,-,-,-,.
Cc1cccc(NC(=O)Cn2nnc(C(=O)Nc3ccc(F)c(Cl)c3)c2N)c1,-33.8,-,.,-,-
CC(=O)Nc1ccc(C(=O)NC2CCN(c3cc(-c4ccccc4)[nH]n3)C2)cc1 (stereo unspecified),-,-,?,-,.
N#Cc1cccc(NC(=O)c2cc3c(s2)-c2ccc(Cl)cc2SC3)c1,-49.7,-,.,-,-
OC1CC(c2cc(NCCCn3ccc4ccccc43)ncn2)C1 (stereo unspecified),-34.2,-,-[11.5 µM],-,-
SMILES,IP6K1 inh,SNCA expr inh,GPT2 inhibitor,HEK293 viab,IP6K1 conf
O=S(=O)(NCCc1csc2nc(-c3ccc(F)cc3)nn12)c1ccc(Br)cc1,-,-,.,-,.
CCc1cccc(NC(=O)C2CCN(S(=O)(=O)c3cccc(-c4noc(C)n4)c3)CC2)c1,-,?,.,-,.
CN(Cc1ccccc1)C(=O)c1ccc(S(=O)(=O)Nc2ccccc2)cc1,.,.,.,.,-
Cc1ccc(C)c(N2CCN(C(=O)c3c4c(nc5ccccc35)C(=O)N(C3CCCCC3)C4)CC2)c1,-31.2,-,.,-,-
O=S(=O)(c1cccc(Cl)c1)n1c(/C=C/c2ccccc2Cl)nc2ccccc21,-39.1,?,.,-,?
Cn1nc(C(=O)NCc2ccccc2)c2c1-c1ccccc1SC2,-,-,.,-,.
CCOc1ccc(NC(=O)CN(c2ccc(Cl)cc2C)S(=O)(=O)c2ccccc2)cc1,-25.4,?,.,-,-
O=C(NCc1cccs1)C1CCCN(Cc2cccc(-c3ccc(F)cc3F)c2)C1 (stereo unspecified),-,?,-,-,.
COc1ccc(N2CCN(CC(O)COc3ccc(C(C)(C)C)cc3)CC2)cc1 (stereo unspecified),-28.7,-,.,-,-
